Calls of active or inactive are those of the source. Unless noted, the rule behind the calls is not given here.
Columns and labels:
[1] = HepG2 liver cancer cell viability effects, profiling panel, resazurin fluorescence, 24 h, PK04 Diversity Set (AID 1172); settings: higher = more signal; note: test concentration not given here
[2] = basal S. cerevisiae growth modulation, no modifier, primary screen, OD600, strain BY4716, 24 h, basal condition (AID 1173); settings: OD600, 24 h, higher = more signal, called active from +8 up or from −8 down
[3] = MM1S myeloma cell viability, profiling panel, resazurin fluorescence, basal, 24 h, PK04 Diversity Set (AID 1174); settings: higher = more signal, called active from +8 up or from −8 down;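 note: MM1S multiple myeloma cell line; test concentration not given here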
[4] = target: Dihydroorotate dehydrogenase (quinone), mitochondrial (Plasmodium falciparum (isolate 3D7)) (UniProt Q08210); assay: PfDHODH enzyme inhibitors, primary screen, biochemical, C-terminal His tag, absorbance 600 nm (AID 1175); settings: DCIP absorbance 600 nm, higher = more signal, called active from +8 up or from −8 down;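 note: recombinant parasite enzyme with a five histidine tag at its C terminus; test concentration not given here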
[5] = P. aeruginosa biofilm formation inhibitors, primary screen, strain PAO1, LB-PBS medium, absorbance 600 nm (AID 1176); note: test concentration not given here; settings: P. aeruginosa PAO1 growth/biofilm, A600, 12 h; higher = more signal
[6] = S. cerevisiae RM11-1a growth modifiers, primary screen, strain RM11-1a, OD600, basal, 24 h (AID 1177); settings: OD600, 24 h, higher = more signal, called active from +8 up or from −8 down;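 note: cultures grown under basal conditions with no added stressor; test concentration not given here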
[7] = E. coli acrAB mutant growth effects, primary screen, E. coli filamentation inducers, strain DRC39, OD650, 24 h (AID 1178); settings: higher = more signal, called active from +8 up or from −8 down;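 note: growth measured as culture turbidity by optical density at 650 nm; test concentration not given here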
[8] = E. coli acrAB mutant growth effects, primary screen, E. coli filamentation inducers, strain DRC39, OD650, 48 h (AID 1179);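 note: screen aims at cell division blockers that make cells filament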; settings: E. coli DRC39 delta-acrAB growth, higher = more signal, called active from +8 up or from −8 down
[9] = RPMI8226 myeloma cell viability, profiling panel, resazurin fluorescence, basal, 24 h, PK04 Diversity Set (AID 1180); settings: higher = more signal;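 note: RPMI8826 multiple myeloma cell line at 5000 cells per well; test concentration not given here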
[10] = target: E3 ubiquitin-protein ligase XIAP (Homo sapiens) (UniProt P98170); assay: XIAP binders, primary screen, biophysical, small-molecule microarray, fluorescence 635 nm (AID 1181); settings: small-molecule microarray binding, higher = more signal;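 note: score merges 667 nm emission and signal to noise over triplicate slides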
Chain of E3 ubiquitin-protein ligase XIAP (Homo sapiens) (P98170 whole entry, looked up): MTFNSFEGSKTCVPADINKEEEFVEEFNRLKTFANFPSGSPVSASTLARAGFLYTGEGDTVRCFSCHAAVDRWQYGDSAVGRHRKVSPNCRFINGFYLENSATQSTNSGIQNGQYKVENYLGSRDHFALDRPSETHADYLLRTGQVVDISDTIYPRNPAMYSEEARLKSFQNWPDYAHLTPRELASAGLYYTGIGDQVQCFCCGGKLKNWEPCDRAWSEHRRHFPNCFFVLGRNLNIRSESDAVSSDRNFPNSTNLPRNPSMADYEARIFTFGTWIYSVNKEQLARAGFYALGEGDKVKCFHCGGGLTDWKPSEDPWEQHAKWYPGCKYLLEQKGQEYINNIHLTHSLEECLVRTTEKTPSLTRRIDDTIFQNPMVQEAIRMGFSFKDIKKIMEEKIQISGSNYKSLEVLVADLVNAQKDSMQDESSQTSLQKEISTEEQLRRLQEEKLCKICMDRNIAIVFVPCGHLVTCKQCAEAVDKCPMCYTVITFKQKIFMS

Chain of Dihydroorotate dehydrogenase (quinone), mitochondrial (Plasmodium falciparum (isolate 3D7)) (Q08210 whole entry, looked up): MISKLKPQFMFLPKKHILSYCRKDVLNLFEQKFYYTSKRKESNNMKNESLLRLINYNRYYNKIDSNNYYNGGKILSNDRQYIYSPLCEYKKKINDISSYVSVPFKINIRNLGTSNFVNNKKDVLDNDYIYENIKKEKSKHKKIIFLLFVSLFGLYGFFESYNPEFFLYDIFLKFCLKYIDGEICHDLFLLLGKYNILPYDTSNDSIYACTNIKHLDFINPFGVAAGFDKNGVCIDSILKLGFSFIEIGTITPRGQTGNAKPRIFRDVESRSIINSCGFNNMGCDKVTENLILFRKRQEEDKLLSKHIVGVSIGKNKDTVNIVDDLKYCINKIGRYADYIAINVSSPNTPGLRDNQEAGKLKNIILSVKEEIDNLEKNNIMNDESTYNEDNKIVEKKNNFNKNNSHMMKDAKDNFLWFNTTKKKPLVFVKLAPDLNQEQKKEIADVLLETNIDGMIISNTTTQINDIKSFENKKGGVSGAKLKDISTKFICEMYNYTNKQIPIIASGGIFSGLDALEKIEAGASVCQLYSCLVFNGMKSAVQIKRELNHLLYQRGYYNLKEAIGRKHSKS

Q: With `COCCOC(=O)N1C(=O)[C@@]2(c3ccccc31)[C@H](c1ccc(OCCO)cc1)N1[C@H](c3ccccc3)[C@H](c3ccccc3)OC(=O)[C@H]1[C@@H]2C(=O)Nc1nc2ccccc2s1` as the compound, how does the z-score [1] read?
A: 0.269

Q: And the z-score [2]?
A: 1.29 (inactive)

Q: And the z-score [3]?
A: -0.657 (inactive)

Q: And the composite z-score [4]?
A: -0.383 (inactive)

Q: What about the z-score [5] of the same compound?
A: 2 (inactive)

Q: And the z-score [6]?
A: 1.11 (inactive)

Q: And the z-score [7]?
A: -0.176 (inactive)

Q: What about the z-score [8] of the same compound?
A: -0.524 (inactive)

Q: And the z-score [9]?
A: 0.0486

Q: And the composite z-score [10]?
A: 0.259

Q: Which results are given for `COc1ccc([Si](C)(C)[C@@H]2[C@@H](CC(=O)N3CCC[C@H]3CO)O[C@]3(C(=O)N(Cc4ccc(N5C(=O)c6cccc7cccc5c67)cc4)c4ccccc43)[C@H]2C)cc1`?
A: z-score [1]: -2.57; z-score [2]: 0.165 (inactive); z-score [3]: -2.82 (inactive); composite z-score [4]: -0.0108 (inactive); z-score [5]: -0.012 (inactive); z-score [6]: 1.36 (inactive); z-score [7]: 0.3 (inactive); z-score [8]: -0.138 (inactive); z-score [9]: -4.75; composite z-score [10]: -0.0386

Q: What does the source list for `CCCCC(=C=CC[C@@H](O)c1ccc(OCCO)cc1)C[C@@H](O)COCc1ccccc1`?
A: z-score [1]: 0.931; z-score [2]: -5.91 (inactive); z-score [3]: -0.301 (inactive); composite z-score [4]: -2.29 (inactive); z-score [5]: 0.637 (inactive); z-score [6]: -3.31 (inactive); z-score [7]: 1.9 (inactive); z-score [8]: 1.55 (inactive); z-score [9]: -0.342; composite z-score [10]: 0.124

Q: Which results are given for `COc1cc(CO)cc(I)c1O[C@H]1C=C(C(=O)NCCO)C[C@@H](N(Cc2ccc(F)cc2)C(=O)C2CCCO2)[C@@H]1O` (stereo not given in full)?
A: z-score [1]: 0.266; z-score [2]: -1.96 (inactive); z-score [3]: 0.695 (inactive); composite z-score [4]: -0.737 (inactive); z-score [5]: 0.507 (inactive); z-score [6]: -0.254 (inactive); z-score [7]: 2.94 (inactive); z-score [8]: 2.03 (inactive); z-score [9]: 0.562; composite z-score [10]: -0.165

Q: Which z-score [1] does the source give for `CC=CC(O)C1C=CC2C(=O)N(c3ccccc3)C(=O)C2N1Nc1ccc([N+](=O)[O-])cc1` (stereo not given) here?
A: -0.0211

Q: What about the z-score [2] of the same compound?
A: 0.0621 (inactive)

Q: What about the z-score [3] of the same compound?
A: -0.156 (inactive)

Q: And the composite z-score [4]?
A: -0.213 (inactive)

Q: And the z-score [5]?
A: 0.71 (inactive)

Q: And the z-score [6]?
A: -0.372 (inactive)

Q: What about the z-score [7] of the same compound?
A: -1.19 (inactive)

Q: And the z-score [8]?
A: -0.279 (inactive)

Q: What about the z-score [9] of the same compound?
A: 0.0388

Q: What about the composite z-score [10] of the same compound?
A: -0.0807

Q: Which results are given for `COC(=O)[C@@]1(Cc2ccccc2)[C@H]2c3cc(C(=O)N4CCCC4)n(Cc4cc(F)cc5c4OCOC5)c3C[C@H]2CN1C(=O)c1ccccc1`?
A: z-score [1]: -0.0185; z-score [2]: 0.978 (inactive); z-score [3]: -0.523 (inactive); composite z-score [4]: -0.354 (inactive); z-score [5]: 0.122 (inactive); z-score [6]: -0.0989 (inactive); z-score [7]: -0.599 (inactive); z-score [8]: -0.37 (inactive); z-score [9]: -0.312; composite z-score [10]: 0.392

Q: Which z-score [1] does the source give for `CCOC(=O)C[C@H]1[C@H](OC(=O)c2ccccc2-c2ccccc2)[C@@H](NC(=O)CC(C)C)c2cc(OCCCO)ccc2N1C(=O)c1ccc2ccccc2n1` here?
A: -0.208

Q: And the z-score [2]?
A: 0.706 (inactive)

Q: And the z-score [3]?
A: 0.0612 (inactive)

Q: And the composite z-score [4]?
A: -0.112 (inactive)

Q: What about the z-score [5] of the same compound?
A: -0.483 (inactive)

Q: And the z-score [6]?
A: -0.078 (inactive)

Q: What about the z-score [7] of the same compound?
A: -0.418 (inactive)

Q: What about the z-score [8] of the same compound?
A: -0.0818 (inactive)

Q: What about the z-score [9] of the same compound?
A: -0.0139

Q: And the composite z-score [10]?
A: 0.0993

Q: Which z-score [1] does the source give for `COC(=O)[C@@]1(Cc2ccc(OC)cc2)[C@H]2c3cc(C(=O)N(C)C)n(Cc4nc5ccccc5[nH]4)c3C[C@H]2CN1C(=O)c1ccccc1` here?
A: 0.014

Q: What about the z-score [2] of the same compound?
A: 1.03 (inactive)

Q: What about the z-score [3] of the same compound?
A: -1.45 (inactive)

Q: What about the composite z-score [4] of the same compound?
A: -0.291 (inactive)

Q: What about the z-score [5] of the same compound?
A: -0.0982 (inactive)

Q: What about the z-score [6] of the same compound?
A: 1.11 (inactive)

Q: What about the z-score [7] of the same compound?
A: -0.614 (inactive)

Q: And the z-score [8]?
A: -1.18 (inactive)

Q: And the z-score [9]?
A: -2.51

Q: What about the composite z-score [10] of the same compound?
A: 0.382

Q: For `CCCCC(CC)C(O)C1C=CC2C(=O)N(c3ccccc3)C(=O)C2N1Nc1ccc([N+](=O)[O-])cc1` (stereo not given), which z-score [1] is on record?
A: -0.383

Q: And the z-score [2]?
A: -0.148 (inactive)

Q: What about the z-score [3] of the same compound?
A: -0.201 (inactive)

Q: What about the composite z-score [4] of the same compound?
A: 0.41 (inactive)

Q: And the z-score [5]?
A: 0.837 (inactive)

Q: And the z-score [6]?
A: -0.066 (inactive)

Q: What about the z-score [7] of the same compound?
A: -0.948 (inactive)

Q: What about the z-score [8] of the same compound?
A: -0.979 (inactive)

Q: And the z-score [9]?
A: -0.759

Q: What about the composite z-score [10] of the same compound?
A: -0.02

Q: With `C[C@]1(C(=O)NCCN2CCOCC2)c2ccccc2C(=O)N(Cc2ccc(OC(F)(F)F)cc2)[C@H]1c1ccc(CO)cc1` as the compound, how does the z-score [1] read?
A: 0.209

Q: What about the z-score [2] of the same compound?
A: -0.427 (inactive)

Q: What about the z-score [3] of the same compound?
A: -0.191 (inactive)

Q: What about the composite z-score [4] of the same compound?
A: -0.277 (inactive)

Q: And the z-score [5]?
A: 0.0435 (inactive)

Q: What about the z-score [6] of the same compound?
A: -0.393 (inactive)

Q: What about the z-score [7] of the same compound?
A: 0.815 (inactive)

Q: What about the z-score [8] of the same compound?
A: 0.121 (inactive)

Q: What about the z-score [9] of the same compound?
A: 0.206

Q: What about the composite z-score [10] of the same compound?
A: -0.0663

Q: Which z-score [1] does the source give for `COCCCNC(=O)[C@]1(Cc2ccccc2CN=[N+]=[N-])N=C(c2ccc(OCCCO)cc2)O[C@@H]1c1ccccc1` here?
A: 1.27

Q: And the z-score [2]?
A: -0.682 (inactive)

Q: What about the z-score [3] of the same compound?
A: -1.48 (inactive)

Q: What about the composite z-score [4] of the same compound?
A: 0.633 (inactive)

Q: What about the z-score [5] of the same compound?
A: -0.441 (inactive)

Q: What about the z-score [6] of the same compound?
A: 0.916 (inactive)

Q: What about the z-score [7] of the same compound?
A: 1.18 (inactive)

Q: And the z-score [8]?
A: 0.422 (inactive)

Q: What about the z-score [9] of the same compound?
A: -3.11

Q: And the composite z-score [10]?
A: 0.216

Q: For `O=C(O)[C@]1(Cc2ccccc2)N=C(c2ccc(OCCCO)cc2)O[C@@H]1c1ccccc1`, which z-score [1] is on record?
A: 0.424

Q: And the z-score [2]?
A: -1.13 (inactive)

Q: What about the z-score [3] of the same compound?
A: 0.723 (inactive)

Q: What about the composite z-score [4] of the same compound?
A: 0.84 (inactive)

Q: And the z-score [5]?
A: -0.912 (inactive)

Q: What about the z-score [6] of the same compound?
A: -0.002 (inactive)

Q: What about the z-score [7] of the same compound?
A: 0.0717 (inactive)

Q: What about the z-score [8] of the same compound?
A: 1.01 (inactive)

Q: And the z-score [9]?
A: 1.09

Q: What about the composite z-score [10] of the same compound?
A: -0.258
